# Pf growth 96h: P. falciparum growth inhibition at 96 hour, primary screen for plastid delayed-death inhibitors. P. falciparum luciferase reporter growth, 96 h. Potency, µM (titrated, usually from 28.7 µM), inactives show at the top dose activity change, negative = inhibition, hits mostly inhibitors. 320,000 tested, 6.9% active. AID 504834; also: potency is read from the fitted curve at half-maximal effect; % is scaled to controls: 0 for no effect and ±100 for the full control effect
#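 Compounds incubated with erythrocytes infected by luciferase-expressing P. falciparum (2% hematocrit, 0.05% parasitemia final) for 96 hours, 37 C in 5% CO2. Growth inhibition scored as decreased luciferase luminescence.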
# HCMV antiviral: inhibitors of human cytomegalovirus. activity change, negative = inhibition, % at 57.5 µM. HFF cells, HCMV-luciferase reporter, 72 h; stronger effect = lower value. 410,000 tested, 4.5% active; in the data active = activity change below about -60%; inconclusive = no clear call, values can overlap the other calls; inactive = above about -39%; also: % is scaled to controls: 0 for no effect and ±100 for the full control effect
#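 After 16 h attachment at 37C, HFF cells received test compound and HCMV-luciferase (1 PFU/cell); reporter luminescence read 72 h later, data normalized against buffer-only and known inhibitor Salinomycin.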
# HCV inhibitor: inhibitors of hepatitis C virus infection; Huh7.5.1 HCVcc-Cre infection, luciferase reporter, 44 h; Potency, µM (titrated, usually from 41.8 µM), for the others: at the top dose activity change, negative = inhibition, actives largely listed as inhibitors; 340,000 tested, 3.4% active; AID 651820; also: potency is read from the fitted curve at half-maximal effect; % is scaled to controls: 0 for no effect and ±100 for the full control effect
#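 Reporter virus HCVcc-Cre (~0.5 moi) infects cells exposed to compound; seeding density 1,000 cells/well with 4 h settling beforehand. Luminescence, 15 sec read, taken 44 h post-infection following a 15 min RT substrate incubation.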
# SARS PLpro yeast: SARS-CoV PLP inhibition in yeast; 330,000 tested, 0.19% active; Potency, µM (doses to about 32.9 µM), for inactives: at the top dose activity, positive = growth rescue, hits mostly activators; S. cerevisiae expressing SARS-CoV PLpro, growth rescue; AID 485353; calls by dose curve; also: potency is read from the fitted curve at half-maximal effect; 0% is about no effect; nearly all actives have a fitted effect of over 55% in size
# Pf growth 48h: P. falciparum growth inhibition at 48 hours (one generation). P. falciparum luciferase growth in erythrocytes, 48 h. Potency, µM (series often up to 28.7 µM), for the others: at the top dose activity change, negative = inhibition, hits mostly inhibitors. 310,000 tested, 5.9% active; also: potency is read from the fitted curve at half-maximal effect; % is scaled to controls: 0 for no effect and ±100 for the full control effect
#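 Here the parasites carry a stable luciferase gene and grow inside erythrocytes in Albumax-based RPMI medium with compound for one erythrocytic cycle. Activity is scored as loss of luminescent signal.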
# Sm TGR inh: inhibitors of Schistosoma mansoni thioredoxin glutathione reductase; Q962Y6; purified TGR, DTNB reduction, TNB absorbance 405 nm; Potency, µM (titrated, usually from 114 µM), inactives show at the highest dose activity change, negative = inhibition, hits mostly inhibitors; 360,000 tested, 3% active; AID 485364; also: potency is read from the fitted curve at half-maximal effect; % is scaled to controls: 0 for no effect and ±100 for the full control effect; nearly all actives have a fitted effect of over 60% in size
#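 TGR 20 nM + NADPH 100 uM (dispensed conc.), cpd preinc 15 min RT; start with NADPH (500 uM addition) then DTNB (15 mM addition). Kinetic TNB absorbance, 405 nm filter. Four-parameter Hill fit across titration.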
# * marks the source's active call; other numbers are inactive results; u = inconclusive; x = no result shown; [ ] = another dose, or the depositor's remark. In the library only some 15% were active in any assay of this set; here they are far more common. Unless noted, calls follow the shape of the dose curve; as a rule, active = well fitted curve in the direction sought with a large enough effect; inconclusive = small, poorly fitted or top-dose-only effect, or another doubt; inactive = no such curve, though single readings can be large; an effect the other way counts as inactive or inconclusive.
SMILES,Pf growth 96h,HCMV antiviral,HCV inhibitor,SARS PLpro yeast,Pf growth 48h,Sm TGR inh
O=[N+]([O-])c1cnc(Nc2ccc(Cl)cn2)c([N+](=O)[O-])c1,32%,3,11µM*,0%,104%,0%
CC(NC(=O)Nc1nnc(C(F)(F)F)s1)(C(F)(F)F)C(F)(F)F,5%,-98*,2.8µM*,-35%,3.3µM*,2%
COc1cc(C2C(C#N)=C(N)Oc3c2ccc2ccccc32)ccc1OCC(=O)Nc1cccc(C)c1 (stereo not given),20%,40,u,12%,12µM*,1%
CCN1C(=O)c2ccccc2S(=O)c2ccc(C(=O)NCCN(CC(C)C)CC(C)C)cc21 (stereo not given),76%,-37,-8%,1%,12µM*,-25%
CCOc1ccccc1NC(=O)C1CCN(S(=O)(=O)c2c(C)noc2/C=C/c2ccc(C)cc2)CC1,x,-16,x,x,x,6%
CC(Oc1ccc(F)cc1)C(=O)Nc1sc2c(c1C(=O)NCc1cccnc1)CCCC2 (stereo not given),6.6µM*,36,2.5µM*,-4%,8.3µM*,0%
CCCCNCC(=O)Nc1sc(C)c(C)c1C(=O)OCC,-27%,0,11µM*,-9%,-14%,-8%
Cc1ccccc1OCc1nnc(SCc2cc(=O)c3cc(F)ccc3[nH]2)n1C,x,-62*,x,x,x,5%
Cc1nc2c(-c3ccc(F)cc3)cnn2c(N)c1-c1ccccc1,-52%,-72*,14µM*,-11%,4%[0.00184 µM],0%
O=C(c1ccc2c(c1)CCC2)N1CCN(Cc2ccccc2)CC1,x,-11,x,x,x,x
COc1ccccc1C1C(C#N)=C(N)Oc2cc(C)n(Cc3ccccn3)c(=O)c21 (stereo not given),55%,-4,13%,16%,x,35µM*
Cc1cc(-c2ccc(C)c(S(=O)(=O)NCC3CCN(Cc4ccccc4F)CC3)c2)on1,-14%,51,u,-5%,u,-6%
Oc1c(C(Nc2nccs2)c2ccc(C(F)(F)F)cc2)ccc2cccnc12 (stereo not given),-73%,0,u,-26%,0.37µM*,-13%
CCc1ccc2[nH]c(=O)c(CN(Cc3ccccc3OC)C(=O)Nc3ccccc3OC)cc2c1,x,-24,7.9µM*,-3%,12µM*,-3%
COc1ccccc1C(c1nnnn1Cc1ccccc1)N1CCN(c2nc3ccccc3s2)CC1 (stereo not given),-5%[5.75 µM],-13,13µM*,-4%,3.3µM*,-2%
COc1ccc(Nc2cc(C)c3cc(NC(=O)COc4cccc(C)c4)ccc3n2)cc1,x,-39,x,x,x,6%
COc1ccc2c(C)c(CCC(=O)NCCc3ccccc3OC)c(=O)oc2c1,x,-6,x,x,x,1%
Cc1ccc(CN2CC=CCS2(=O)=O)cc1,x,-13,x,x,x,x
COC(=O)c1cccc(NC(=O)/C=C/c2cccc([N+](=O)[O-])c2)c1,346%,-2,u,1%,74%,10%
CSc1ccc(Cn2nnc(C(=O)Nc3ccc(C)cc3Cl)c2N)cc1,x,-78*,x,x,x,7%
CCOC(=O)Cc1csc(NC(=O)Nc2cccc(OC)c2)n1,10µM*,51,-7%,0%,u,7%
NS(=O)(=O)c1ccc(N/N=C/c2cn(-c3ccccc3)nc2-c2cccs2)c([N+](=O)[O-])c1,3.3µM*,-113*,11µM*,1%,1.5µM*,4%
CCOC1OC(=O)C(Cl)=C1Nc1ccccc1C (stereo not given),13%,-32,-7%,1%,-14%,-1%
Cc1ccc(S(=O)(=O)N2CCCC2C(=O)Nc2ccc(O)cc2)cc1 (stereo not given),5.2µM*,-13,9%,-19%,-21%,-13%
COc1cccc(CCNC(=O)CC2C(=O)NCCN2Cc2ccc(C)o2)c1 (stereo not given),u,0,10%,4%,-1%,50µM*
SMILES,Pf growth 96h,HCMV antiviral,HCV inhibitor,SARS PLpro yeast,Pf growth 48h,Sm TGR inh
N#Cc1ccccc1NC1=CC(=O)CCC1,-9%,-1,3%,u,11%,0%
Cc1ccc(-c2noc(C3CCCN(C(=O)c4ccc(Cl)cc4)C3)n2)o1 (stereo not given),10%,-23,u,-5%,-8%,12%
CC(C)C[C@H]1CN([C@@H](CC(C)C)CN2CCCC2CN2C(=S)NC[C@@H]2Cc2ccc(O)cc2)C(=S)N1CC1CCCCCC1 (stereo not given in full),x,-70*,5%,x,x,x
Cc1cccc(-c2noc(CCC(=O)NCc3ccco3)n2)c1,5%,81,-10%,-7%,x,-6%
COc1ccc(-n2c(C)cc(C(=O)CN3C(=O)c4ccccc4C3=O)c2C)cc1,u,u,-13%,13%,1%,5%
CCOc1ccccc1NC(=O)Cn1c(=O)ccc2cc(S(=O)(=O)N3CCCC3)ccc21,x,-33,x,x,x,-9%
Cc1ccc(NCc2cccn2-c2nnc(N3CCC(C(=O)NCc4ccc(OC(C)C)cc4)CC3)s2)cc1,x,-80*,x,x,x,-9%
COc1ccc(N(CC(=O)Nc2ccccc2C)S(=O)(=O)c2c(C)[nH]c(=O)[nH]c2=O)cc1,-9%,-31,9%,2%,-6%,2%
O=C(CN1C(=O)CCSc2ccccc21)Nc1ccc2c(c1)OCO2,x,-23,-9%,3%,u,7%
Cc1ccc(C(=O)Nc2ccc3oc(-c4ccc(C(C)(C)C)cc4)nc3c2)cc1,x,-11,x,x,x,-1%
O=C(NCc1cccs1)C1CCC(CNS(=O)(=O)c2ccc(Br)s2)CC1 (stereo not given),7.4µM*,44,-23%,2%,x,u
COc1ccc(Cl)c2sc(N(CCN(C)C)C(=O)CCS(=O)(=O)c3ccc(C)cc3)nc12,7%,6,u,2%,1%,-30%
Cc1cccc(N(C)C(=O)Cn2cnc3nc4c(cc3c2=O)CCCC4)c1,x,6,x,x,x,-9%
N#Cc1nc(COc2ccccc2Cl)oc1NCc1ccco1,u,-13,-17%,-1%,-23%,22µM*
COc1ccc(CC(=O)Nc2ccc3nc(Nc4ccc(OC)cc4)cc(C)c3c2)cc1,x,-86*,x,x,x,-2%
COc1ccc(-c2csc(NC(=S)NC(=O)/C=C/c3ccco3)n2)cc1Br,u,-73*,-27%,0%,10µM*,-32%
Cc1cccn2cc(-c3ccc(S(=O)(=O)N4CCOCC4)cc3)nc12,-26%,u,-13%,4%,-23%,-8%
Oc1c(CN2CCCCC2)cc(COCc2ccccc2)c2cccnc12,2.1µM*,-96*,10µM*,5%,1.9µM*,35µM*
CC(C)(C)OC(=O)N1CCC[C@H]1c1nnc(SCc2ccccc2F)o1,u,-37,2%,3%,u,1%

# Screens as filed in PubChem BioAssay.
